Source: PubChem BioAssay
Most compounds without a hit are left out; they make up all but 19% or so of the library.
IL-1B inflam inh: inflammasome signaling inhibition, IL-1 beta readout | THP-1 LPS/ATP IL-1B secretion, AlphaLISA, 16 h; hits give low values | activity change, % at 57.5 µM | 4.7% of 360,000 active | AID 743279; in the data active means activity change below about -50%; inconclusive means mostly about -30% to -49%; further: on the % scale 0 is the no-effect control and ±100 the full control effect
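Secreted IL-1B measured by AlphaLISA bead assay after 16 h compound exposure of THP-1 cells; compounds (final up to 57.5 uM) added 1 h before LPS (250 ng/mL) and ATP (1.25 mM) stimulation; lower signal means less secretion.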
S-ASM inh: inhibitors of human secretory acid sphingomyelinase. Potency, µM (top dose mostly 57.5 µM), for the others: at the top dose activity change, negative = inhibition, most hits filed as inhibitors. placental ASM, HMU-PC fluorogenic substrate, 60 min. P17405. AID 504937. 0.006% of 340,000 active; further: potency means the concentration at half of the fitted maximal effect
Target sequence (P17405 47-631 limits assumed): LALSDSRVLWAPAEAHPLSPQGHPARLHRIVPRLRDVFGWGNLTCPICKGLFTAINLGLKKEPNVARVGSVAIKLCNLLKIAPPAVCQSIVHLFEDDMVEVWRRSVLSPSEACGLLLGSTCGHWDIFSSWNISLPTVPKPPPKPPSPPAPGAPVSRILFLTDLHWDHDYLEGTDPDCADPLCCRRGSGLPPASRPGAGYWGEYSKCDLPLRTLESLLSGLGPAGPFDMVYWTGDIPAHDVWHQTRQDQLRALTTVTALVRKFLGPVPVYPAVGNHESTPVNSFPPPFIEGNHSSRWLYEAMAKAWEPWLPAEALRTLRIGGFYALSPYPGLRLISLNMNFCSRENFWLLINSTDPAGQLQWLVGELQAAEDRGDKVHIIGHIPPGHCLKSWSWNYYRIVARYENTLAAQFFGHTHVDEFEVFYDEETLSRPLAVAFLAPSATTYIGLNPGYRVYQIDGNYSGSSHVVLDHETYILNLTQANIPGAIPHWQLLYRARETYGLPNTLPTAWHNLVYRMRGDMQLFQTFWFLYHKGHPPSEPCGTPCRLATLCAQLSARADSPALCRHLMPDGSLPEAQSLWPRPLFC
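qHTS format. ASM enzyme prepared from human placenta hydrolyses the fluorogenic substrate HMU-PC0 (9 uM final) over 60 min at 37 °C after a 10 min compound preincubation.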
TDP1 cell CPT: DT40-hTDP1 cell growth loss with CPT; chicken DT40 Tdp1-/-;hTDP1 cells + 20 nM CPT, ATP luminescence, 48 h; Potency, µM (series often up to 46.2 µM), for the others: top-dose activity change, negative = growth inhibition, actives largely listed as inhibitors; 12% of 420,000 active; AID 686979; further: potency means the concentration at half of the fitted maximal effect; on the % scale 0 is the no-effect control and ±100 the full control effect; nearly all actives have a fitted effect of over 55% in size
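Chicken DT40 Tdp1-/- cells complemented with human TDP1, 400 cells/well, exposed to compounds plus 20 nM camptothecin for at least 48 h at 37 C; viability read as ATP content by CellTiter-Glo luminescence.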
TGFb SMAD3 inh: inhibitors of TGF-b signaling; Potency, µM (highest dose often 46.1 µM), for inactives: top-dose activity, negative = inhibition, actives largely listed as inhibitors; 1.2% of 410,000 active; HepG2 CAGA-GFP TGF-b/SMAD3 reporter, GFP fluorescence, 18 h; TGF-beta stimulated, 500 pg/mL final; AID 588855; further: potency means the concentration at half of the fitted maximal effect; on the % scale 0 is the no-effect control and ±100 the full control effect; nearly all actives have a fitted effect of over 65% in size
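Per well, imaged GFP fluorescence of HEPG2 CAGA-GFP cells gives the signal; cells get compound, then TGF-beta (500 pg/mL final), 18 h at 37 degrees C; %Activity versus -TGF-beta and +DMSO controls.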
TDP1 cell noCPT: qHTS for Inhibitors of human tyrosyl-DNA phosphodiesterase 1 (TDP1): qHTS in cells in absence of CPT | DT40 Tdp1-/- hTDP1 cells, no CPT, ATP luminescence, 48 h | Potency, µM (highest dose often 46.2 µM), for the others: at the highest dose activity change, negative = growth inhibition, actives largely listed as inhibitors | 15% of 420,000 active | AID 686978, 2013; further: potency means the concentration at half of the fitted maximal effect; on the % scale 0 is the no-effect control and ±100 the full control effect; nearly all actives have a fitted effect of over 55% in size
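No-CPT arm: Tdp1-/-;hTDP1 DT40 cells (400/well) plus compounds, incubated ≥48 hr at 37 °C. Readout CellTiter-Glo luminescence.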
HepG2 viability: HepG2 cytotoxicity, counter-screen for TGF-b inhibitors | HepG2 CAGA-GFP viability, ATP luminescence, 18 h | 0.76% of 410,000 active | AID 588856 | Potency, µM (doses to about 46.1 µM), for inactives: at the top dose activity change, negative = cytotoxicity, most hits filed as cytotoxic; further: potency means the concentration at half of the fitted maximal effect
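CellTiter-Glo luminescence gave cytotoxicity after 18 hours at 37 degrees C. The cells were HepG2 CAGA-GFP in 1% FBS DMEM, stimulated with 500 pg/mL TGF-beta after compound addition. %Activity was normalised to no-cell wells (complete cell-killing) and DMSO (no toxicity), and curves were fitted and classified.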
Active calls of the source: *; i = inactive; ? = inconclusive; nt = not tested or not shown. Unless noted, the call rests on the fitted dose curve; in most records, active means well fitted curve in the direction sought with a large enough effect; inconclusive means small, poorly fitted or top-dose-only effect, or another doubt; inactive means no such curve, though single readings can be large; an effect the other way counts as inactive or inconclusive.

SMILES	IL-1B inflam inh	S-ASM inh	TDP1 cell CPT	TGFb SMAD3 inh	TDP1 cell noCPT	HepG2 viability
CCc1ccc(NC(=O)c2cnn(-c3ccccc3)c2C2CCNCC2)cc1	1	1%	-12%	4%	17%	-2%
COc1cc(C(=O)NCC(c2cccnc2)N2CCc3ccccc32)cc(OC)c1OC (configuration not stated)	nt	nt	?	-25%	21µM*	-30%
CN(CC(=O)Nc1ccccc1Br)C(=O)c1cc([N+](=O)[O-])ccc1N1CCOCC1	-5	-3%	-36%	17%	-5%	-6%
O=C(c1ccc2c(c1)N(Cc1ccccc1)C(=O)c1ccccc1S2)N1CCCC1	-16	-4%	16µM*	?	9.2µM*	-20%
Cc1ccc(-c2csc(NC(=O)CSc3nc(C)cs3)n2)cc1	-15	-10%	?	-9%	16µM*	-12%
Cc1c(CCNC(=O)c2ccco2)sc2nc(-c3ccc(F)cc3)nn12	nt	nt	21µM*	?	23µM*	-21%
Cc1cc(N2CCN(C)CC2)nc2ccc(NC(=S)N3CCN(c4ccc(Cl)cc4)CC3)cc12	38	198%	9.2µM*	-4%	?	-9%
COc1ccc(C=O)cc1COc1ccc(Cl)cc1[N+](=O)[O-]	12	-3%	?	3%	21µM*	-7%
CCOC(=O)c1cccc(NC(=O)CCCn2c(C)c3cnn(-c4ccccc4)c(=O)c3c2C)c1	nt	nt	18µM*	?	16µM*	-40%
COc1ccccc1CNC(=O)c1ccc(-c2ccccc2C(F)(F)F)o1	-15	-5%	21µM*	?	21µM*	-51%
COc1cc(=O)n2c(c1C(=O)N(C)Cc1ccsc1)CCN(Cc1c(C)nc3sccn13)CC2	nt	nt	-4%	nt	-24%	nt
CCc1nc(NCC2CCCO2)c2oc3ccccc3c2n1 (configuration not stated)	-11	-2%	?	5%	?	0%
Cn1cnnc1SCC(=O)c1ccc2c(c1)NC(=O)CO2	6	1%	19%	5%	14%	1%
COc1ccc(C(=O)Nc2cccc(S(=O)(=O)N3CCCC3)c2)cc1S(=O)(=O)N1CCOCC1	7	3%	?	-3%	?	-7%
CCn1c(CN2CCCCC2)nc2cc(NC(=O)c3cccc([N+](=O)[O-])c3)ccc21	nt	nt	18µM*	-14%	23µM*	-28%
CCOC(=O)C1(CCOc2ccccc2)CCN(Cc2cccs2)CC1	-11	5%	?	2%	?	-27%
CCCn1cnc2c(SCc3ccccc3)nc(N)nc21	-21	-2%	3%	5%	?	-4%
COc1cccc(Nc2nc3ccc(C(=O)c4ccccc4)cc3n3c(C)nnc23)c1	nt	nt	12µM*	-4%	?	-8%
CC(C)(C)OC(=O)N[C@@H](Cc1ccccc1)c1nnc(S(=O)(=O)Cc2cccc(F)c2)o1	-80*	-4%	1.3µM*	11µM*	1.3µM*	-102%
COc1ccc(CCNC(=O)CCCCn2c(=O)c3ccccc3n(CC(=O)Nc3ccccc3C)c2=O)cc1OC	nt	nt	-10%	8%	1%	-18%
Cc1ccc(NC(=O)NCC2CCN(Cc3cc(C)ccc3Cl)CC2)c(C)c1	9	-4%	?	15%	?	-1%
N#Cc1cccnc1N1CCN(C(=O)c2ccco2)CC1	0	9%	-14%	11%	-15%	-40%
O=C1CN(C(=O)COc2ccc(Br)cc2Br)c2ccccc2N1	-18	-4%	4%	-16%	2%	-3%
C#CCNC(=O)C1=C[C@H](c2ccc3c(c2)OCO3)[C@@H](CCCO)[C@H](OCC)O1	30	4%	-13%	-20%	-2%	-21%
COc1ccc2sc(N(CCCN(C)C)C(=O)c3ccc(S(=O)(=O)N(C)Cc4ccccc4)cc3)nc2c1	-93*	-7%	?	-21%	15µM*	-45%
SMILES	IL-1B inflam inh	S-ASM inh	TDP1 cell CPT	TGFb SMAD3 inh	TDP1 cell noCPT	HepG2 viability
Cc1ccc(NC(=O)CSCC(=O)N(C)Cc2c(F)cccc2Cl)cc1	-13	nt	18µM*	-14%	26µM*	-21%
COc1ccc(CCNC(=O)c2ccc3c(c2)N(Cc2cc(C)ccc2C)C(=O)c2ccccc2S3=O)cc1OC (configuration not stated)	nt	nt	9.2µM*	-12%	5.8µM*	-28%
CCOc1ccccc1CNS(=O)(=O)c1cnc(N)nc1	nt	nt	-2%	-14%	?	-5%
CSc1ccc(CNC(=O)C2(C)CCCN(C(C)=O)C2)cc1 (configuration not stated)	0	nt	-14%	7%	0%	1%
COc1ccc(/C=C/c2ccc3ccccc3n2)cc1OC	nt	nt	?	-2%	13µM*	-19%
Cc1ccc(C)c(C(=O)COC(=O)c2ccc(C)c(S(=O)(=O)N3CCOCC3)c2)c1	2	-7%	?	-3%	?	-8%
COC(=O)Nc1ccc2c(c1)N(C(=O)CCN1CCN3CCCC3C1)c1ccccc1S2 (configuration not stated)	-25	4%	13µM*	-31%	?	-3%
N#CC(=C1C=C(Br)C(=NO)C=C1Cl)c1cccc2ccccc12	-19	nt	?	?	?	-70%
CC(=O)c1c(C)[nH]c(C(=O)CSc2nnc(-c3cccs3)n2Cc2ccccc2)c1C	-17	-10%	?	-31%	?	-3%
CCCCCCN1CCN(C2CN(C3CCCCC3)S(=O)(=O)C2)CC1 (configuration not stated)	-13	nt	16µM*	?	?	-15%
COc1cc(C(=O)NCCNc2nc3cc(C)ccc3cc2C#N)cc(OC)c1OC	11	i	?	-2%	16µM*	-11%
CC(C)(C)NS(=O)(=O)c1ccc2nc(NC(=O)Cc3cccs3)sc2c1	-29	-25%	?	8%	15µM*	-22%
CCOC(=O)N1CCN(C(=O)CSCC(=O)Nc2nc(-c3ccc4c(c3)OCO4)cs2)CC1	?	-1%	21µM*	-24%	21µM*	-25%
CCCCN(CC)CCNC(=O)CN1C(=O)COc2ccc(S(=O)(=O)N3CCOCC3)cc21	nt	nt	9%	3%	10%	-1%
